Data reported in ChEMBL document CHEMBL3988442, “University of Dundee, Small-Polar-MMV Screening Library” (2021).
For part of these data: Entries with a potency or affinity are not part of this list.

Tests used:
Design in all cases: scale not given: direction of the effect not stated beside the values
[1] = target: Protein translocase subunit SecA (Escherichia coli (strain K12)) (UniProt P10408); test: Assay to Identify E. coli SecA ATPase Inhibitors; format: functional; conditions: 30 µM
[2] = target: T1, Ubiquitin-activating enzyme e1, putative (Leishmania donovani (strain BPK282A1)) (UniProt E9BSI1); test: Leishmania donovani Ubiquitin Activating Enzyme (LdE1); format: functional; conditions: 30 µM
T1 sequence (whole entry): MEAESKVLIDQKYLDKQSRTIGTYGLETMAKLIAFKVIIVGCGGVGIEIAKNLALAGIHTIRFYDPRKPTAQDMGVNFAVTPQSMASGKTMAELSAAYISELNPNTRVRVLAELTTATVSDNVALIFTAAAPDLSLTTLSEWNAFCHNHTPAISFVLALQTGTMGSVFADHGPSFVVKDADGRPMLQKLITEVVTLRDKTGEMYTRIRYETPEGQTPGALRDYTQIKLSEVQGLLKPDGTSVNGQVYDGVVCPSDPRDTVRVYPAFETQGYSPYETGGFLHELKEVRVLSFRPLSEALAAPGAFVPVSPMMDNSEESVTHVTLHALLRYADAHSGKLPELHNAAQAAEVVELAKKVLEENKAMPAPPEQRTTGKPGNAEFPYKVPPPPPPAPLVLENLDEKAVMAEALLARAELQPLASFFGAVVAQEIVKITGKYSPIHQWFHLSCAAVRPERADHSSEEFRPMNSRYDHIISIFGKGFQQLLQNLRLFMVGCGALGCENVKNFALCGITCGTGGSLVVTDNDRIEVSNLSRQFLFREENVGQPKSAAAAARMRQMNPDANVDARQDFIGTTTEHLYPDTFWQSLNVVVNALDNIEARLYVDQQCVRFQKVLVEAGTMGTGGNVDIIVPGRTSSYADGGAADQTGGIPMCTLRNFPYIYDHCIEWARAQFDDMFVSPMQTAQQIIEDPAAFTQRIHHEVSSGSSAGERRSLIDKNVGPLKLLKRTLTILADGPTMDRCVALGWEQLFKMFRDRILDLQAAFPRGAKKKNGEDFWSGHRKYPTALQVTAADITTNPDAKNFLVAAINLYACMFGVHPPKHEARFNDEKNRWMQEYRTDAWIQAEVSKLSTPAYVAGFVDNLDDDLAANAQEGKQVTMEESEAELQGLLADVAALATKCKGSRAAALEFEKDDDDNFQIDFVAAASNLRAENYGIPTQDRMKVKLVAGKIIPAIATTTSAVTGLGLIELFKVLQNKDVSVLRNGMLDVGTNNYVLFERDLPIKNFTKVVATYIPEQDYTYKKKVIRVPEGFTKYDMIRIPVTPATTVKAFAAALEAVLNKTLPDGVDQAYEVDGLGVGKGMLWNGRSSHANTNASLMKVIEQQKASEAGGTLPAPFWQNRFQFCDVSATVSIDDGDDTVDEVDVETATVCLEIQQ

[3] = target: AMP-activated protein kinase, AMPK (Homo sapiens) (UniProt P54646+O43741+P54619+Q9UGJ0+Q9Y478+Q13131+Q9UGI9); test: AMP-dependent Kinase enzyme assay. An in vitro enzyme assay that detects ADP turnover that is directly proportional to AMPK activity. This uses naive AMPK that is activated during the assay with MK-8722; format: functional; conditions: 30 µM
[4] = target: Sialic acid-binding Ig-like lectin 9 (Homo sapiens) (UniProt Q9Y336); test: Hs-Siglec9 ALPHAscreen SOP 20170721; conditions: 10 µM
Trypanosoma cruzi = test: Trypanosoma cruzi phosphomannomutase and mannose-1-phosphate guanylyltransferase assay; format: functional; conditions: 10 µM
[5] = target: T2, Arginase-2, mitochondrial (Homo sapiens) (UniProt P78540); test: in vitro enzyme assay to detect the production of urea directly proportional to the activity of Arginase II; format: functional; conditions: 33.3 µM; note: in the data most compounds retested in dose-response had high values
T2 sequence (whole entry): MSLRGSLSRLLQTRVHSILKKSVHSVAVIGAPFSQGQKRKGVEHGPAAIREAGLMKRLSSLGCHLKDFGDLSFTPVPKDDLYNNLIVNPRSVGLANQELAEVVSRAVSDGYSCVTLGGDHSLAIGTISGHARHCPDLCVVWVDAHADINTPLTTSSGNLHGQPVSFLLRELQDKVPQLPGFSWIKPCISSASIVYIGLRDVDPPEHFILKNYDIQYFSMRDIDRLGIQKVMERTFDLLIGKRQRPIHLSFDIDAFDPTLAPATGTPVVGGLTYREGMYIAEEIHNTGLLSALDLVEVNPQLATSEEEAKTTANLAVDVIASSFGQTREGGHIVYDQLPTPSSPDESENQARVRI

[6] = target: T3, Proteasome subunit beta (Trypanosoma cruzi) (UniProt O96673); test: Trypanosoma cruzi proteasome chymotrypsin-like activity (TcProtChymo) assay.; note: in the data most compounds retested in dose-response had high values; format: functional; conditions: 9.37 µM
T3 sequence (whole entry): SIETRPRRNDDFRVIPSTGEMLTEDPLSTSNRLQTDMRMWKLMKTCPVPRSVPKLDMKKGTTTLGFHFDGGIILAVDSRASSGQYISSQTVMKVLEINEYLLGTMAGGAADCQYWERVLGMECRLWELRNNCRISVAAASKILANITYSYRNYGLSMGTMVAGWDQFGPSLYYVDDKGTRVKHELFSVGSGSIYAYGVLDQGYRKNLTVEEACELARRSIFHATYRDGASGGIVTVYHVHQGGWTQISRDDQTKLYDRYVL

Homo sapiens = species: Homo sapiens; test: To identify inhibition of the IFN signalling (Jak-Stat) pathway via expression of an eGFP reporter gene under the control of an IFN-stimulated response element (ISRE) containing MxA promoter.; format: functional; conditions: 30 µM
[7] = target: T4, Tyrosyl-tRNA synthetase, putative (Trypanosoma cruzi (strain CL Brener)) (UniProt Q4DSP6); test: Trypanosoma cruzi tyrosyl tRNA synthetase (TcYRS) _High Tyrosine SOP; format: functional; conditions: 30 µM; note: in the data most compounds retested in dose-response had high values
T4 sequence (whole entry): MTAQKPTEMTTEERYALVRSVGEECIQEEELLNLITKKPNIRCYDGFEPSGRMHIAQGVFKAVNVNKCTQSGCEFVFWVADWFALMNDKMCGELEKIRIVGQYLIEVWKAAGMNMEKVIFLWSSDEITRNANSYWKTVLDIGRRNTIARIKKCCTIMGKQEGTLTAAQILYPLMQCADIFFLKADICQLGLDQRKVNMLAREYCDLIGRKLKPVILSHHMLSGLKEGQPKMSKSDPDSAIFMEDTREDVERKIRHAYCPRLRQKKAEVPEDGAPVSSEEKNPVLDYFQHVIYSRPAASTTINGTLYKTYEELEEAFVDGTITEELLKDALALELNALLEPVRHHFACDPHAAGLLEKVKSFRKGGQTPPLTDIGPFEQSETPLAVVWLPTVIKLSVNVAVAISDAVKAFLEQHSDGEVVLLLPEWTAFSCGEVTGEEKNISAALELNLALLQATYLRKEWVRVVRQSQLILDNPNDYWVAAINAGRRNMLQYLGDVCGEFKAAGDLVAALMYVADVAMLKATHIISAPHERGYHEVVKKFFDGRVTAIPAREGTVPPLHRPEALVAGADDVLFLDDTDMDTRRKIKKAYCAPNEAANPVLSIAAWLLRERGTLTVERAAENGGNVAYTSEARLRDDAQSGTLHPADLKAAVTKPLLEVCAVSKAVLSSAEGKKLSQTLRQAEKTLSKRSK

[8] = target: T4, Tyrosyl-tRNA synthetase, putative (Trypanosoma cruzi (strain CL Brener)); test: Trypanosoma cruzi tyrosyl tRNA synthetase (TcYRS) SOP; format: functional; conditions: 30 µM
[9] = target: Chromo domain-containing protein 1 (Saccharomyces cerevisiae (strain ATCC 204508 / S288c) (Baker's yeast)) (UniProt P32657); test: ScCHD-1 Enzyme Inhibition Assay; format: functional; conditions: 30 µM; note: in the data most compounds retested in dose-response had high values
Sequence of Chromo domain-containing protein 1 (Saccharomyces cerevisiae (strain ATCC 204508 / S288c) (Baker's yeast)) (P32657 whole entry, the tested form may be a part): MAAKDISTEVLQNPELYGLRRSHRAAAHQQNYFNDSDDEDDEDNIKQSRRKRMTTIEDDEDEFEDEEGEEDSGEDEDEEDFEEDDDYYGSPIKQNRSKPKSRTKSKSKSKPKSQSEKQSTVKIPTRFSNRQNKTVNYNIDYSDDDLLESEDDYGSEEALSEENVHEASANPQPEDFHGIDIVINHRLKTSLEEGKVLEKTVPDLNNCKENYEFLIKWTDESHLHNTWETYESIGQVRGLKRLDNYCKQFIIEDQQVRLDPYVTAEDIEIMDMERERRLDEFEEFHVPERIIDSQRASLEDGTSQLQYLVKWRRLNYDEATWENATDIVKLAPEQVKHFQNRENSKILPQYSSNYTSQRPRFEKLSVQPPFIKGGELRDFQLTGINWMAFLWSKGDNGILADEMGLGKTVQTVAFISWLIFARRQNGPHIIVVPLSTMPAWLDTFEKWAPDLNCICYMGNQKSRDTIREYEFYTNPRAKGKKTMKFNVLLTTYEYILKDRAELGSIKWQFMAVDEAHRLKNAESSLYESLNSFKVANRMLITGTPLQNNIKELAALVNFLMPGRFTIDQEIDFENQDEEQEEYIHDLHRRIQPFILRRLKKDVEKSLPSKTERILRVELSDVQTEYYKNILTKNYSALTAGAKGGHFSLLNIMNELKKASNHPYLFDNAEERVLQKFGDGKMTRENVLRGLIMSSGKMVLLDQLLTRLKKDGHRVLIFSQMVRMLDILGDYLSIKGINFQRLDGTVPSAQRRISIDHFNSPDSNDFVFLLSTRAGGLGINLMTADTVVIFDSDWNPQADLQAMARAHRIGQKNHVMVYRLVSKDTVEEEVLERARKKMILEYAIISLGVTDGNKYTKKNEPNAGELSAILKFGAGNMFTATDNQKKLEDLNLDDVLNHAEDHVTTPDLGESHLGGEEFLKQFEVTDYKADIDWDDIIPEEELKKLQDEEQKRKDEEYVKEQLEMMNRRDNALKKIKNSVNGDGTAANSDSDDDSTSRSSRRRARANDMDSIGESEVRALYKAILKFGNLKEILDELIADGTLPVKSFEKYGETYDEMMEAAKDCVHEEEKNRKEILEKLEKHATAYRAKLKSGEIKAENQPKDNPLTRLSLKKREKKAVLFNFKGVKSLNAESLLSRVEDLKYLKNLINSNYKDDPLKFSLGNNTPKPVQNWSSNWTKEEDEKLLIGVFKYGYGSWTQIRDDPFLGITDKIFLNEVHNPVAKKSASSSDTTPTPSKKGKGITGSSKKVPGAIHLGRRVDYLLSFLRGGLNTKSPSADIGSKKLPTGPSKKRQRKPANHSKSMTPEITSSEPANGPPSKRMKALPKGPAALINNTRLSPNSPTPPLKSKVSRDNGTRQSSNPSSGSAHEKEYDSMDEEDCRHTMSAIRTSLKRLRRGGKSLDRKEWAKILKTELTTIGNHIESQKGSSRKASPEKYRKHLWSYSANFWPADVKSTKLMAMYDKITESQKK

Sequence of Sialic acid-binding Ig-like lectin 9 (Homo sapiens) (Q9Y336 whole entry): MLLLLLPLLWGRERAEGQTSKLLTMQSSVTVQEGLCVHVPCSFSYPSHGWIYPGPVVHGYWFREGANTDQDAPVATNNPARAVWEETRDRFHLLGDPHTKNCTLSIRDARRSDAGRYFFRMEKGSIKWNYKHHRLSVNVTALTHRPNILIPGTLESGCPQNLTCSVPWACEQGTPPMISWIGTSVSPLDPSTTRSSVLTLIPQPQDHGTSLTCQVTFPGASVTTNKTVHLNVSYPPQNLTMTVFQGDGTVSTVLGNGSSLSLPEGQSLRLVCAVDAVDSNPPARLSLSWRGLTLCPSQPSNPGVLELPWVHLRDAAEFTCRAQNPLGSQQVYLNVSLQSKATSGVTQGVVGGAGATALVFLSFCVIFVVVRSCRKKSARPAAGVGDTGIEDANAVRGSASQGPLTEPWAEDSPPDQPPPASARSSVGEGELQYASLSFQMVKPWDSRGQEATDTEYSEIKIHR
Sequence of Protein translocase subunit SecA (Escherichia coli (strain K12)) (P10408 whole entry): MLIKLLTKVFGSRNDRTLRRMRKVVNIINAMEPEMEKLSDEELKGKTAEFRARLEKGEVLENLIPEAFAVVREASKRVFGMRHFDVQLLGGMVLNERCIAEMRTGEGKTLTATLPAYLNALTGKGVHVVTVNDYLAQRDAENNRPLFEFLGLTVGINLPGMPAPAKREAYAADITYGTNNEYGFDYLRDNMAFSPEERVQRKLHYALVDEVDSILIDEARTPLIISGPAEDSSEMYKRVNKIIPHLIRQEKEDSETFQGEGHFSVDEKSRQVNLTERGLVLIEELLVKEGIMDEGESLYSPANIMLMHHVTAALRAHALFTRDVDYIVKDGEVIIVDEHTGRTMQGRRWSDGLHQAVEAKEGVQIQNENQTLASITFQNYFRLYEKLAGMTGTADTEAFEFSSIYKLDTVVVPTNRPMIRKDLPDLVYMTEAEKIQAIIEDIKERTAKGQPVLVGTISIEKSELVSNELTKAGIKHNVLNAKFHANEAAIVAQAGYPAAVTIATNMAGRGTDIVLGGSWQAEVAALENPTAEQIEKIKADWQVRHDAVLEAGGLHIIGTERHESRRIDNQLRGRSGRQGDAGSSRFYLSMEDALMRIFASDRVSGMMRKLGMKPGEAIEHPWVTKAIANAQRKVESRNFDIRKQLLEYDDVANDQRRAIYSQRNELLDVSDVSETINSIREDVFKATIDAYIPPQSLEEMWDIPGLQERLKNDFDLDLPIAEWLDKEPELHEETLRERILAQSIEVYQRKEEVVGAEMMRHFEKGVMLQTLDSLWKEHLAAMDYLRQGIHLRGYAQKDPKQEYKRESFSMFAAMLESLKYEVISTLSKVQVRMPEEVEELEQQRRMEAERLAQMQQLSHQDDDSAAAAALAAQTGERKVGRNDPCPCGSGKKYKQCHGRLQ

SMILES | Percent Effect [1] | Percent Effect [2] | Percent Effect [3] | Percent Effect [4] | Percent Effect (Trypanosoma cruzi) | Percent Effect [5] | Percent Effect [6] | Percent Effect (Homo sapiens) | Percent Effect [7] | Percent Effect [8] | Percent Effect [9]
Cc1nccn1C1CCCN(C(=O)C2=NN(C)C(=O)CC2)C1 (centres undefined) | -0.962% | 18.9% | 2.88% | -10.1% | -3.68% | -4.81% | 20.9% | 23.8% | 4.43% | 6.17% | -3.99%
CC(C)c1nn(C)c(N(C)C)c1CNCCC(=O)NC1CCCC1 | -6.71% | 21.1% | -15.3% | 3.05% | 10.4% | 1.08% | 13.4% | -19.1% | 7.39% | 23.5% | -6.05%
CN(C(=O)Cn1nc(-c2ccc(F)cc2)oc1=O)C1CCS(=O)(=O)C1 (centres undefined) | 0.314% | 20.8% | -6.94% | 6.92% | 0.291% | 0% | 19.3% | 13.6% | 2.1% | 10.3% | -6.7%
CC(C(=O)NCc1ccnc(N(C)C)c1)n1cncn1 (centres undefined) | -2.02% | 2.7% | -7.17% | 7.55% | 8.88% | -0.476% | 17.2% | -1.73% | 5.82% | 9.76% | -3.72%
CN1C(=O)CC(C(=O)O)C12CCN(Cc1ccc(F)cc1Cl)CC2 (centres undefined) | -3.75% | 2.67% | -7.2% | 5.97% | 3.41% | -0.521% | 16% | 15.5% | 8.2% | 13.6% | -3.62%
COc1cccc(CN(C)C(=O)CCC(=O)c2ccc(Cl)cc2)c1OC | -3.29% | -5.48% | -3.03% | 3.31% | -0.992% | -7.58% | 6.59% | 17% | 1.04% | 8.64% | -4.85%
COc1cccc(COCC(O)CN2CC(n3cccn3)C2)c1 (centres undefined) | 0.892% | 21.1% | 5.98% | 1.34% | 6.58% | -0.383% | 10.4% | -16.2% | 7.35% | 19.5% | -12.6%
Cn1ncc2c(=O)[nH]c(CN(Cc3ccco3)C3CCCC3)nc21 | -5.65% | 23.4% | -6.78% | 6.27% | 2.81% | -1.42% | 14.7% | 6.82% | 2.91% | 24.4% | -9.65%
O=C(CS(=O)(=O)CC1CCCCC1)NC1CCCCNC1=O (centres undefined) | -5.08% | 2.6% | -1.46% | 5.38% | 4.49% | -6.05% | -2.7% | -1.34% | 0% | 9.76% | 83.8%
